Measured values reported in the supplement of paper PMC13380429.

Tested on: Vero E6 infected with SARS-CoV-2
Experiment: inhibition of SARS-CoV-2 cytopathic effect; higher = more antiviral protection, active = above 15
Settings: 48 h

Measured: inhibition of SARS-CoV-2 cytopathic effect

Oc1ccc2c(c1)CC[C@H](c1ccccc1)[C@@H]2c1ccc(OCCN2CCCC2)cc1 [lasofoxifene]
inactive: 1 nM -1.63% | 8.33 nM 4.35% | 100 nM 0.8% | 833.33 nM -0.28%
active: 10000 nM 49.6%

COc1ccc2c(Oc3ccc(NC(=O)c4c(C)n(CC(C)(C)O)n(-c5ccccc5)c4=O)nc3)ccnc2c1
inactive: 1 nM 2.46% | 8.33 nM 1.91% | 100 nM -0.28% | 833.33 nM -1.35% | 10000 nM -0.65%

CC[C@@H](Nc1c(Nc2cccc(C(=O)N(C)C)c2O)c(=O)c1=O)c1ccc(C)o1 [navarixin]
inactive: 1 nM -0.8% | 8.33 nM 1.26% | 100 nM 0.77% | 833.33 nM 1.8% | 10000 nM -2.11%

COc1ccc(/C=C\c2cc(OC)c(OC)c(OC)c2)cc1O [combretastatin-A-4]
inactive: 1 nM 1.94% | 8.33 nM 1.57% | 100 nM -1.22% | 833.33 nM -2.08% | 10000 nM -0.45%

COc1ccc2cc(OCC3(C(=O)O)CN(C(=O)c4ccc(F)cc4)C3)ccc2c1
inactive: 1 nM 2.48% | 8.33 nM 0% | 100 nM 1.35% | 833.33 nM 2.44% | 10000 nM 1.77%

CNS(=O)(=O)CCc1ccc2[nH]cc(C3CCN(C)CC3)c2c1 [naratriptan]
inactive: 1 nM -2.05% | 8.33 nM 0.47% | 100 nM 2.08% | 833.33 nM -3.05% | 10000 nM -1.76%

CCOc1ccc(C(=O)OCCN(CC)CC)cc1 [parethoxycaine]
inactive: 1 nM 0.82% | 8.33 nM -3.01% | 100 nM -2.92% | 833.33 nM -0.3% | 10000 nM -0.09%

N[C@@H](Cc1ccc(Cl)cc1)C(=O)O (racemic) [fenclonine-(+/-)]
inactive: 1 nM 1.09% | 8.33 nM 0.73% | 100 nM 0.7% | 833.33 nM 4.29% | 10000 nM 3%

CCOC(=O)[C@H]1O[C@@H]1C(=O)N[C@@H](CC(C)C)C(=O)NCCC(C)C [aloxistatin]
inactive: 1 nM 0.43% | 8.33 nM -1.01% | 100 nM 0.39% | 833.33 nM -0.54% | 10000 nM 11.2%

CC(C)(C)c1cc(C(C)(C)C)c(NC(=O)c2c[nH]c3ccccc3c2=O)cc1O [ivacaftor]
inactive: 1 nM -1.65% | 8.33 nM 1.11% | 100 nM -2.96% | 833.33 nM -10.4% | 10000 nM -4.71%

O=c1n(CCCN2CCN(c3cccc(Cl)c3)CC2)nc2ccccn12 [trazodone]
inactive: 1 nM 0.53% | 8.33 nM 4.07% | 100 nM 0.98% | 833.33 nM -1.12% | 10000 nM -0.82%

CC(=O)C(=Cc1cc(O)c(O)c([N+](=O)[O-])c1)C(C)=O [nitecapone]
inactive: 1 nM -1.48% | 8.33 nM 2.97% | 100 nM 1.47% | 833.33 nM -1.89% | 10000 nM -6.91%

C=CCN1CCCC1CNC(=O)c1cc2nn[nH]c2cc1OC (stereo not given) [alizapride]
inactive: 1 nM 0.31% | 8.33 nM 1.78% | 100 nM -1.64% | 833.33 nM -1.24% | 10000 nM -0.58%

O=C(O)CNC(=O)c1ccccc1I [2-iodohippuric-acid]
inactive: 1 nM 3.32% | 8.33 nM 2.66% | 100 nM 0.05% | 833.33 nM 0.88% | 10000 nM 0.58%

CN1CCN(C(c2ccccc2)c2ccc(Cl)cc2)CC1 (stereo not given) [chlorcyclizine]
inactive: 1 nM -1.24% | 8.33 nM 1.4% | 100 nM -0.05% | 833.33 nM -3.64% | 10000 nM -10.6%

CCCCNc1cc(C(=O)O)cc(S(N)(=O)=O)c1Oc1ccccc1 [bumetanide]
inactive: 1 nM 0.26% | 8.33 nM 2.83% | 100 nM 0.69% | 833.33 nM 1.71% | 10000 nM 1.07%

O=C1NCCc2[nH]c(-c3ccncc3)cc21
inactive: 1 nM -0.31% | 8.33 nM -0.69% | 100 nM -1% | 833.33 nM -0.56% | 10000 nM -3.45%

C[C@@H](O)[C@H]1C(=O)N2C(C(=O)O)=C(S[C@@H]3CN[C@H](C(=O)N(C)C)C3)[C@H](C)[C@H]12 [meropenem]
inactive: 1 nM 0.11% | 8.33 nM 1.38% | 100 nM 0.18% | 833.33 nM 6.2% | 10000 nM -0.92%
